Data as given in PubChem BioAssay AID1159580 (chemical genetic matrix, 2015).
Hit rate of the full screen: of about 5,500 compounds, about 2,000 (36%) were called active. Not shown: some 18% with an inconclusive outcome. Cut-off read from the data, not from the text of the source: active = normalized growth mostly below about 0.91 (no sharp cut-off); inconclusive = no clear call, values can overlap the other calls; inactive = mostly above about 0.92. The list shows a part of the results.

Assay: chemical genetic growth profiling, strain panel (AID 1159580);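 note: tested at 20 µM; growth read once vehicle control cultures reached saturation at 30 °C; 1 = growth at the plate median or of vehicle wells; lower values mean less growth of the strain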
Conditions: growth OD

Measured: normalized growth

CCCSc1ccc2nc(NC(=O)OC)[nH]c2c1
active: S. cerevisiae deletion strains, locus YKR001C, strain vps1, hits give low values 0.882 | S. cerevisiae deletion strains, locus YLR268W, strain sec22, hits give low values 0.847 | S. cerevisiae deletion strains, locus YML124C, strain tub3, hits give low values 0.202 | S. cerevisiae deletion strains, locus YNL153C, strain GIM3, hits give low values 0.0651 | S. cerevisiae deletion strains, locus YPL241C, strain CIN2, hits give low values 0.0807 | S. cerevisiae deletion strains, locus YPR163C, strain tif3, hits give low values 0.904
inactive: S. cerevisiae deletion strains, locus YJR075W, strain HOC1, hits give low values 0.97 | S. cerevisiae deletion strains, locus YKL009W, strain mrt4, hits give low values 0.938 | S. cerevisiae deletion strains, locus YKL068W, hits give low values 0.972 | S. cerevisiae deletion strains, locus YKL085W, strain MDH1 (second series), hits give low values 0.986 | S. cerevisiae deletion strains, locus YKL085W, strain MDH1, hits give low values 0.986 | S. cerevisiae deletion strains, locus YKL160W, strain elf1, hits give low values 1.01 | S. cerevisiae deletion strains, locus YKL190W, strain CNB1, hits give low values 0.988 | S. cerevisiae deletion strains, locus YKR026C, strain gcn3, hits give low values 1.01 | S. cerevisiae deletion strains, locus YKR091W, strain srl3, hits give low values 1.01 | S. cerevisiae deletion strains, locus YLL001W, strain dnm1, hits give low values 0.999 | S. cerevisiae deletion strains, locus YLL026W, hits give low values 1.01 | S. cerevisiae deletion strains, locus YLL041C, strain sdh2, hits give low values 1 | S. cerevisiae deletion strains, locus YLR027C, strain aat2, hits give low values 1 | S. cerevisiae deletion strains, locus YLR039C, strain RIC1, hits give low values 0.731 | S. cerevisiae deletion strains, locus YLR058C, strain SHM2, hits give low values 0.988 | S. cerevisiae deletion strains, locus YLR102C, strain apc9, hits give low values 0.973 | S. cerevisiae deletion strains, locus YLR113W, strain HOG1, hits give low values 0.979 | S. cerevisiae deletion strains, locus YLR221C, strain rsa3, hits give low values 1.01 | S. cerevisiae deletion strains, locus YLR258W, strain gsy2, hits give low values 1.01 | S. cerevisiae deletion strains, locus YLR262C, strain YPT6 (second series), hits give low values 0.874 | S. cerevisiae deletion strains, locus YLR262C, strain YPT6, hits give low values 0.732 | S. cerevisiae deletion strains, locus YLR320W, strain mms22, hits give low values 1.01 | S. cerevisiae deletion strains, locus YLR330W, strain CHS5, hits give low values 0.982 | S. cerevisiae deletion strains, locus YLR342W, strain FKS1 (second series), hits give low values 1.01 | S. cerevisiae deletion strains, locus YLR342W, strain FKS1, hits give low values 1.02 | S. cerevisiae deletion strains, locus YLR357W, strain rsc2, hits give low values 0.975 | S. cerevisiae deletion strains, locus YLR370C, strain arc18, hits give low values 1 | S. cerevisiae deletion strains, locus YLR371W, strain rom2, hits give low values 0.967 | S. cerevisiae deletion strains, locus YLR384C, strain iki3, hits give low values 0.997 | S. cerevisiae deletion strains, locus YLR418C, strain cdc73, hits give low values 0.886 | S. cerevisiae deletion strains, locus YML016C, strain PPZ1, hits give low values 0.993 | S. cerevisiae deletion strains, locus YML032C, strain rad52, hits give low values 0.947 | S. cerevisiae deletion strains, locus YML120C, strain ndi1, hits give low values 1 | S. cerevisiae deletion strains, locus YMR058W, strain fet3, hits give low values 1.01 | S. cerevisiae deletion strains, locus YMR078C, strain ctf18, hits give low values 0.964 | S. cerevisiae deletion strains, locus YMR125W, strain sto1, hits give low values 1.02 | S. cerevisiae deletion strains, locus YMR129W, hits give low values 1.01 | S. cerevisiae deletion strains, locus YMR205C, strain PFK2, hits give low values 1.03 | S. cerevisiae deletion strains, locus YMR223W, strain ubp8, hits give low values 0.997 | S. cerevisiae deletion strains, locus YMR231W, strain pep5, hits give low values 1.03 | S. cerevisiae deletion strains, locus YMR263W, strain SAP30, hits give low values 0.941 | S. cerevisiae deletion strains, locus YMR307W, strain GAS1, hits give low values 1.19 | S. cerevisiae deletion strains, locus YNL067W, strain RPL9B, hits give low values 0.942 | S. cerevisiae deletion strains, locus YNL071W, strain lat1, hits give low values 1.02 | S. cerevisiae deletion strains, locus YNL128W, strain TEP1, hits give low values 0.989 | S. cerevisiae deletion strains, locus YNL183C, strain NPR1, hits give low values 0.896 | S. cerevisiae deletion strains, locus YNL209W, strain ssb2, hits give low values 1 | S. cerevisiae deletion strains, locus YNL233W, strain BNI4, hits give low values 0.965 | S. cerevisiae deletion strains, locus YNL248C, strain rpa49, hits give low values 1 | S. cerevisiae deletion strains, locus YNL250W, strain rad50, hits give low values 0.999 | S. cerevisiae deletion strains, locus YNL271C, strain bni1, hits give low values 0.973 | S. cerevisiae deletion strains, locus YNL298W, strain CLA4, hits give low values 0.947 | S. cerevisiae deletion strains, locus YNL307C, strain MCK1, hits give low values 0.948 | S. cerevisiae deletion strains, locus YNL322C, strain KRE1 (second series), hits give low values 1.01 | S. cerevisiae deletion strains, locus YNL322C, strain KRE1, hits give low values 0.996 | S. cerevisiae deletion strains, locus YNR049C, strain mso1, hits give low values 1.01 | S. cerevisiae deletion strains, locus YNR052C, strain pop2, hits give low values 0.958 | S. cerevisiae deletion strains, locus YOL006C, strain TOP1, hits give low values 0.729 | S. cerevisiae deletion strains, locus YOL012C, strain htz1 0.603 | S. cerevisiae deletion strains, locus YOL147C, strain pex11, hits give low values 0.967 | S. cerevisiae deletion strains, locus YOR001W, strain rrp6, hits give low values 1.01 | S. cerevisiae deletion strains, locus YOR061W, strain CKA2, hits give low values 0.996 | S. cerevisiae deletion strains, locus YOR069W, strain VPS5, hits give low values 0.99 | S. cerevisiae deletion strains, locus YOR070C, strain gyp1, hits give low values 1.01 | S. cerevisiae deletion strains, locus YOR080W, strain dia2, hits give low values 1.02 | S. cerevisiae deletion strains, locus YOR083W, strain WHI5, hits give low values 1.01 | S. cerevisiae deletion strains, locus YOR106W, strain vam3, hits give low values 0.997 | S. cerevisiae deletion strains, locus YOR136W, strain idh2, hits give low values 0.996 | S. cerevisiae deletion strains, locus YOR144C, strain elg1, hits give low values 0.965 | S. cerevisiae deletion strains, locus YOR184W, strain ser1, hits give low values 0.893 | S. cerevisiae deletion strains, locus YOR231W, strain MKK1, hits give low values 0.941 | S. cerevisiae deletion strains, locus YOR265W, strain rbl2, hits give low values 1.02 | S. cerevisiae deletion strains, locus YOR270C, strain vph1, hits give low values 0.963 | S. cerevisiae deletion strains, locus YOR290C, strain snf2, hits give low values 0.98 | S. cerevisiae deletion strains, locus YOR316C, strain cot1, hits give low values 0.959 | S. cerevisiae deletion strains, locus YPL051W, strain arl3, hits give low values 0.998 | S. cerevisiae deletion strains, locus YPL055C, strain LGE1, hits give low values 0.945 | S. cerevisiae deletion strains, locus YPL078C, strain atp4, hits give low values 1.01 | S. cerevisiae deletion strains, locus YPL106C, strain sse1, hits give low values 1.04 | S. cerevisiae deletion strains, locus YPL240C, strain hsp82, hits give low values 1 | S. cerevisiae deletion strains, locus YPL256C, strain CLN2, hits give low values 0.933 | S. cerevisiae deletion strains, locus YPR119W, strain clb2, hits give low values 0.963 | S. cerevisiae deletion strains, locus YPR141C, strain kar3, hits give low values 0.992 | S. cerevisiae deletion strains, locus YPR167C, strain met16, hits give low values 0.954 | S. cerevisiae deletion strains, strain wtn01, hits give low values 0.916 | S. cerevisiae strains, strain wild type, hits give low values 1
